Results from PubChem BioAssay (NCI).
The panel holds about 83,000 compounds, 20% with a hit somewhere; the sample as a whole holds those more often.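 Note: values are percent growth. 100 is the growth of untreated cells, values between 100 and 0 indicate rising inhibition; between -100 and 0 indicates cell death.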 Values without a mark were called inactive. Rule for the calls: active = growth percent below 10; inactive = the rest.

What follows are compounds tested on U251 CNS (assay: NCI-60 one-dose screen, 48 h (100 = growth as untreated, 0 = no growth, -100 = all killed)). Details: 10 µM unless noted.
In the case of `S=c1nc(-c2ccccn2)c(-c2ccccn2)n[nH]1`, the growth was 102%. With `O=C(O)c1ccc(OCc2ccccc2)cc1` the growth was 93.7%. Work on `CCC(=O)Oc1c(C)cc(O)c2ccccc12` yielded a growth of 87.7%. `Cc1nc(O)cc(=O)[nH]1` showed a growth of 118%. In the case of `CC(=O)NNC(=S)/N=C\C(C(=O)c1ccccc1)=C(/O)c1ccccc1`, the growth was 99.5%. `OCC(O)COc1ccc(Cl)cc1Cl` (configuration not stated) showed a growth of 89.3%. Compound `ClCc1cccc2c(CCl)cccc12` has a growth of 56.6%. `COc1c(CNC(=O)CCl)cc2[nH]c(C)cc2c1CNC(=O)CCl` was tested, and the growth was 10.3%. For `CC(=O)Nc1ccc(/C=C2\SC(=S)N(/C=C(\C(C)=O)C(N)=O)C2=O)cc1`, the growth was 90.3%. `CC(CO)(CO)C(=O)O` gave a growth of 102%. `COC(=O)c1ccc([N+](=O)[O-])c(C)c1` gave a growth of 101%. In the case of `CC(C)c1ncc([N+](=O)[O-])n1C`, the growth was 104%. With `CC(=O)c1cccc(NS(=O)(=O)c2ccc(C)cc2)c1` the growth was 61.2%. For `Clc1ccc(-c2noc(/C=C\c3ccccc3)n2)cc1`, the growth was 91.2%. `OC1Cc2ccccc2C1` was tested, and the growth was 105%. Work on `CC(=O)Nc1ccc(O)c(C)c1` yielded a growth of 92.5%. `Oc1ccc(N=Cc2ccc(OCc3ccccc3)cc2)cc1` showed a growth of 102%. For `CCCCNC(=O)c1ccc(OCC)cc1`, the growth was 99.1%. With `CSc1nc2[nH]ncc2c(=O)[nH]1` the growth was 103%. With `Cc1ccc2nc(-c3ccc(N=Cc4ccccc4O)cc3)sc2c1` the growth was 91.6%. `O=C(CCCl)OCCOc1ccccc1` showed a growth of 99.9%. Compound `CCC1CCC(C)NC1` (configuration not stated) has a growth of 95.7%. `COc1cc(C(=O)N2CCN(c3ccccc3)CC2)c2ccccc2n1` was tested, and the growth was 11.1%. `NNc1ncnc2nc[nH]c12` showed a growth of 72.2%. In the case of `FC(F)(F)c1cc(NC2=NCCN=C(Nc3cc(C(F)(F)F)cc(C(F)(F)F)c3)SS2)cc(C(F)(F)F)c1`, the growth was 23.3%. `Nc1ncnc(Nc2ccccc2)n1` showed a growth of 111%. Compound `c1ccc2[nH]c(Cc3nc4ccccc4[nH]3)nc2c1` has a growth of 106%. Work on `CC(C)(N)CO[C@H]1C[C@H]2CC[C@@]1(C)C2(C)C` yielded a growth of 96.6%. For `Nc1ncc([N+](=O)[O-])cn1`, the growth was 96.2%. With `Cc1cc(CC(=O)NCCO)n(CCO)c(=O)c1` the growth was 97.9%. `NNC(=O)N/N=C1\C(=O)N(c2nccs2)C(=O)C(=O)C1c1nc2ccccc2s1` (configuration not stated) showed a growth of 80%. `Nc1nc(Cl)cc(Cl)n1` was tested, and the growth was 102%. In the case of `CC(=O)c1cccc(O)c1`, the growth was 97.2%. `O=c1n(CC2CO2)c(=O)n(CC2CO2)n1CC1CO1` (configuration not stated) was tested, and the growth was 54.3%. `O=C(O)c1c[nH]c2ccccc2c1=O` showed a growth of 93.9%. `CC1(C)CCC(C)(C)NC(=S)N1` gave a growth of 104%. Work on `NC(=O)OCCO` yielded a growth of 97.4%.
